Screens as filed in PubChem.
Sampled rows, rich in hits. Any-hit rate of the full collection: about 10%.
VP16 counter = VP16 counterscreen qHTS for inhibitors of ROR gamma transcriptional activity; Drosophila S2 Gal4-VP16 UAS-luciferase, luminescence, 20 h; actives 3.5% (n = 310,000); AID 2546, 2010; Potency, µM (top dose mostly 53.6 µM), usual class: inhibitors;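 also: Gal4-VP16 expression switched on by copper sulfate through the metallothionein promoter; nearly all actives have a fitted effect of over 50% in size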
SW480 rereplic = A quantitative high throughput screen for small molecules that induce DNA re-replication in SW480 colon adenocarcinoma cells. SW480 DNA re-replication, Hoechst DNA content imaging, 48 h. Potency, µM (doses to about 46.1 µM), most hits filed as activators. actives 1.8% (n = 340,000); also: nearly all actives have a fitted effect of over 55% in size
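SW480 cells exposed to compounds for 48 hr at 37 C, 5% CO2, then Hoechst-stained 40 min. Nuclear DNA content imaged by fluorescence scanning (405 nm excitation, 500-530 nm emission); re-replication scored as increased high-intensity nuclei.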
KB-V1 MDR tox = qHTS assay for MDR1-selective chemotherapeutics: Primary screen using the drug-selected MDR subline cells KB-V1; KB-V1 MDR cells viability, CellTiter-Glo, 72 h; Potency, µM (series often up to 46.1 µM), hits mostly cytotoxic; actives 3.4% (n = 400,000); AID 1347076, 2019; also: nearly all actives have a fitted effect of over 60% in size
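Cells of the MDR subline KB-V1 are plated, dosed with compound at multiple concentrations, and incubated 72 h at 37 degrees C; CellTiter-Glo is then added and luminescence read after 10 min.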
RORg inh = qHTS for inhibitors of ROR gamma transcriptional activity | Drosophila S2 Gal4-RORgamma UAS-luciferase reporter, 20 h | Potency, µM (top dose mostly 53.6 µM), actives largely listed as inhibitors | actives 5.4% (n = 310,000) | AID 2551, 2010; also: nearly all actives have a fitted effect of over 60% in size
Target sequence (P51450 whole entry, looked up, the tested form may be a part): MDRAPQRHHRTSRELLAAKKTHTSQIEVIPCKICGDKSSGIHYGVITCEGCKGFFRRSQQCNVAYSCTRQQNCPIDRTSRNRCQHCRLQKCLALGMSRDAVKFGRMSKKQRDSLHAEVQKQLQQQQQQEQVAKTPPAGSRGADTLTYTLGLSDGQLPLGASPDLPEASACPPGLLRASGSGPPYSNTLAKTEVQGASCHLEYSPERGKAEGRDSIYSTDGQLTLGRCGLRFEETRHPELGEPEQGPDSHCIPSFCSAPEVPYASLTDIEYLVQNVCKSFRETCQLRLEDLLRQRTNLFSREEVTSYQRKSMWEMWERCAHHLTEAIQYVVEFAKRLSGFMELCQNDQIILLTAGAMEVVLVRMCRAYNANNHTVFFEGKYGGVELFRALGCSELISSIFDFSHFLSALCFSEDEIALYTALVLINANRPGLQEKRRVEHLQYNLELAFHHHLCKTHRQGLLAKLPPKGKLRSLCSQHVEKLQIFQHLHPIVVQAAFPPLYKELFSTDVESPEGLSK
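Read-out: Photinus luciferase luminescence; inhibitors lower reporter signal. Insect Schneider cells with Gal4-ROR gamma fusion under metallothionein promoter, UAS reporter; 700 uM final copper sulfate induction, 20 hr, ambient temperature.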
MCF10A rereplic = A quantitative high throughput screen for small molecules that induce DNA re-replication in MCF 10a normal breast cells; MCF 10A DNA re-replication, Hoechst nuclear intensity, 48 h; Potency, µM (highest dose often 46.1 µM), actives largely listed as activators; AID 624296, 2012; actives 2.9% (n = 350,000); also: nearly all actives have a fitted effect of over 50% in size
KB-3-1 cytotox = qHTS assay for MDR1-selective chemotherapeutics: Primary screen using the parental adenocarcinoma cell KB-3-1; actives 1.4% (n = 400,000); AID 1347075, 2019; KB-3-1 viability, CellTiter-Glo ATP luminescence, 72 h; Potency, µM (titrated, usually from 46.1 µM), most hits filed as cytotoxic; also: nearly all actives have a fitted effect of over 60% in size
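Here the drug-naive KB-3-1 line serves as comparator for MDR sub-line selectivity; cells received compound titrations, 72 h at 37 °C, then CellTiter-Glo readout.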
Of the large screens only hits and unclear results are named; the others gave an inactive call. Calls follow the shape of the dose curve; as a rule, active = well fitted curve in the direction sought with a large enough effect; inconclusive = small, poorly fitted or top-dose-only effect, or another doubt; inactive = no such curve, though single readings can be large; an effect the other way counts as inactive or inconclusive.

CNc1nc2c(c(=O)n(C)c(=O)n2C)n1CC(O)COc1ccc(OC)cc1 (stereo unspecified)	KB-3-1 cytotox inconclusive (no result: VP16 counter, SW480 rereplic, RORg inh, MCF10A rereplic)
Fc1ccc(-c2nc(-c3c[nH]c4ccccc34)cs2)cc1	KB-3-1 cytotox inconclusive (no result: VP16 counter, SW480 rereplic, RORg inh, MCF10A rereplic)
CC(Sc1nc2ccccc2c(=O)n1C)C(=O)N(C)C1CCCCC1 (stereo unspecified)	KB-V1 MDR tox 5.8µM, MCF10A rereplic inconclusive, KB-3-1 cytotox inconclusive (no result: VP16 counter, RORg inh)
CCOc1ccc(NC(=O)CC2C(=O)N(c3ccc(C)cc3)C(=O)N2Cc2ccc(OC)cc2)cc1 (stereo unspecified)	none (no result: VP16 counter, SW480 rereplic, RORg inh, MCF10A rereplic)
CN(C)c1ccc(/C=C(\Cl)c2nc3ccccc3s2)cc1	SW480 rereplic inconclusive, KB-V1 MDR tox inconclusive, MCF10A rereplic 7.3µM
C#Cc1ccc([C@H]2C=C(C(=O)N3CCN(Cc4ccc5c(c4)OCO5)CC3)O[C@@H](OCc3ccc(CO)cc3)C2)cc1	SW480 rereplic inconclusive, MCF10A rereplic 26µM
CC1CCN(S(=O)(=O)c2ccc(NC(=S)NC(=O)c3ccc(Cl)cc3)cc2)CC1	VP16 counter 4µM, RORg inh 2µM
COc1ccc(C(=O)NC(C(=O)N2CCc3ccccc32)C(C)C)cc1 (stereo unspecified)	KB-V1 MDR tox 8.2µM
CC(OC(=O)C1=Cc2ccccc2OC1)C(=O)NCC1CCCO1 (stereo unspecified)	MCF10A rereplic 21µM (no result: VP16 counter, RORg inh)
Cc1ccc(-c2nc3ncccc3o2)cc1NC(=O)COc1ccc(C(C)C)cc1	KB-V1 MDR tox inconclusive (no result: VP16 counter, SW480 rereplic, RORg inh, MCF10A rereplic)
C=CCN1C(=O)C(CC(=O)O)SC1=Nc1ccc(C)cc1 (stereo unspecified)	MCF10A rereplic 2.6µM
N#Cc1ccc(NC2c3ccccc3CC2O)cc1 (stereo unspecified)	KB-V1 MDR tox 18.4µM, KB-3-1 cytotox inconclusive (no result: VP16 counter, RORg inh)
Clc1ccc(Cn2c(-c3cccnc3Cl)nc3ccccc32)cc1	none
Cc1cccc(NC(=O)/C(C#N)=C/c2cn(CC(=O)NCc3ccco3)c3ccccc23)c1	SW480 rereplic inconclusive, MCF10A rereplic 8.2µM
COc1cc2c(cc1OC)-c1c(oc3cc(O)cc(O)c3c1=O)CO2	VP16 counter 20µM, RORg inh inconclusive (no result: SW480 rereplic, KB-V1 MDR tox, MCF10A rereplic, KB-3-1 cytotox)
O=C(Oc1c(CN2CCOCC2)cc(Cl)c2cccnc12)c1cccs1	VP16 counter 1µM, SW480 rereplic 8.2µM, KB-V1 MDR tox inconclusive, RORg inh 1.4µM, MCF10A rereplic inconclusive, KB-3-1 cytotox inconclusive
S=C1SCN(Cc2ccccc2)CN1Cc1ccco1	none (no result: VP16 counter, SW480 rereplic, RORg inh, MCF10A rereplic)
O=C(O)c1cccc(CSc2nnc(-c3ccc(Cl)cc3)o2)c1	VP16 counter 0.79µM, RORg inh inconclusive
CCCCN(C)S(=O)(=O)c1ccc(C(=O)Nc2nnc(CSC)o2)cc1	VP16 counter 1.1µM, SW480 rereplic inconclusive, KB-V1 MDR tox inconclusive, RORg inh 0.79µM, KB-3-1 cytotox inconclusive
CCOC(=O)c1c(NC(=O)c2cccc(N3C(=O)CCC3=O)c2)sc(C)c1C	KB-V1 MDR tox 10µM, RORg inh inconclusive
O=C(CN1C(=O)CCc2cc(S(=O)(=O)N3CCOCC3)ccc21)NCc1ccc(F)cc1	KB-V1 MDR tox inconclusive (no result: VP16 counter, SW480 rereplic, RORg inh, MCF10A rereplic)
Cc1nc2cc(NC(=O)c3ccco3)ccc2n1C	VP16 counter inconclusive, RORg inh 15.8µM
CC1(C(=O)NS(=O)(=O)c2cccc(Cl)c2)CCN1C(=O)c1ccccc1CCc1ccccc1 (stereo unspecified)	none (no result: VP16 counter, SW480 rereplic, RORg inh, MCF10A rereplic)
COc1cccc(NC(=O)Cn2cc(C=O)c3ccccc32)c1	KB-V1 MDR tox inconclusive, RORg inh inconclusive
Cc1ccc(/C=C/C(=O)N2CCN(Cc3ccccc3)CC2)o1	VP16 counter inconclusive, KB-V1 MDR tox 13µM
COc1cc(/C=N/NC(=S)NCC2CCCO2)cc(OC)c1OC (stereo unspecified)	VP16 counter 15.8µM, KB-V1 MDR tox inconclusive, RORg inh 4.47µM
CC(C)(C)C(=O)Nc1sc2c(c1C#N)CCCCC2	none
NNC(=O)Nc1cccc(C(F)(F)F)c1	KB-V1 MDR tox inconclusive
